# An excerpt weighted towards active compounds, which were near 2.5% of everything screened.
# Cruzain Triton: cruzain (T. cruzi) inhibition with detergent; actives 0.43% (n = 200,000); Potency, µM, inactives show max response, negative = inhibition, most hits filed as inhibitors; P25779; purified cruzain, Z-FR-AMC fluorescence, 0.01% Triton;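 note: plate controls were neutral wells for no effect and buffer without enzyme for full effect; nearly all actives have a fitted effect of over 40% in size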
# Target sequence (P25779 123-467 limits assumed): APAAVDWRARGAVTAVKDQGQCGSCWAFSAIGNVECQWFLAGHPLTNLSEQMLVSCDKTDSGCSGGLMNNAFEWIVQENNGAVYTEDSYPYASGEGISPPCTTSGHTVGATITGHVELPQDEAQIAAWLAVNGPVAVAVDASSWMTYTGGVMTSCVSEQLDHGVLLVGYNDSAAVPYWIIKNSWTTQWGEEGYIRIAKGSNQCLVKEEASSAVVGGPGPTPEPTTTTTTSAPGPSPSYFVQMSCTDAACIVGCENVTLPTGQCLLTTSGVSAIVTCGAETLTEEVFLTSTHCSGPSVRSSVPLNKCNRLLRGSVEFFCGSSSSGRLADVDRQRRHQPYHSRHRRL
#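 Sodium acetate buffer (100 mM, pH 5.5) containing 5 mM DTT and 0.01% Triton X-100 hosted 1.5 nM cruzain and test compound for 15 min at room temperature. Cleavage of 2 uM Z-FR-AMC was then tracked by fluorescence.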
# Cruzain inh noDet: cruzain (T. cruzi) inhibition without detergent; P25779; purified cruzain, Z-FR-AMC fluorescence, no detergent; Potency, µM, without a hit: max response, negative = inhibition, hits mostly inhibitors; actives 2.3% (n = 200,000); AID 1476;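 note: plate controls were enzyme without inhibitor for no effect and buffer without enzyme for full effect; nearly all actives have a fitted effect of over 40% in size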
#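 Purified cruzain at 1.5 nM, pre-incubated 15 min with compound at room temperature in 100 mM sodium acetate pH 5.5, 5 mM DTT, 0.00005% Triton X-100. Reaction started with 2 uM Z-FR-AMC; AMC fluorescence increase over 60 s gives rate.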
# * = called active by the depositor; u = inconclusive. Calls come from the whole dose curve; as a rule, active = well fitted curve in the direction sought with a large enough effect; inconclusive = small, poorly fitted or top-dose-only effect, or another doubt; inactive = no such curve, though single readings can be large; an effect the other way counts as inactive or inconclusive. Potency is the fitted concentration of half-maximal effect.
SMILES,Cruzain Triton,Cruzain inh noDet
CCNc1nc(SC)nc(N(C#N)CC(=O)OC)n1,14µM*,13µM*
CCc1ccc(NC(=O)N2CC(C)Oc3ccc(C)cc32)cc1 (configuration not stated),1%,2%
C=CCNC1=C2C[C@@H](C)C[C@H](OC)[C@H](O)[C@@H](C)/C=C(\C)[C@H](OC(N)=O)[C@@H](OC)/C=C/C=C(\C)C(=O)NC(=CC1=O)C2=O,-3%,4%
CC1CCN(S(=O)(=O)c2ccc3c(c2)oc(=O)n3CC(=O)N2CCCCC2)CC1,-2%,-8%
Cc1ccc(-n2c(O)c(C=Nc3ccc4c(c3)OCO4)c3ccccc3c2=O)cc1C,-1%,10µM*
COC(=O)c1c(-c2cccs2)csc1NC(=O)COc1c(C)ccc(C)c1C,-8%,25µM*
Nc1nc(Nc2ccccc2)nc2ccccc12,u,25µM*
C#CCOC(=O)/C(=C/C=C/c1ccccc1)NC(=O)c1ccccc1,7.1µM*,13µM*
Cc1[nH]n(-c2ncc(-c3ccccc3)s2)c(=O)c1C(c1ccc(Br)cc1)C(C#N)C#N (configuration not stated),u,13µM*
CCOC(=O)c1sc(Nc2nc3c(F)cccc3s2)cc1C,1%,16µM*
Cc1nnc(NC(=O)Nc2cccc(Cl)c2)s1,1%,0%
Nc1sc2c(c1C(=O)c1ccccc1)CCCC2,-8%,-24%
COc1ccc(N=C2C(=Nc3ccc(OC)cc3)N(c3ccc(OC)cc3)C(=S)N2c2ccccc2)cc1,0%,u
Cc1c([C@@H](C)C2NC[C@H](C)C[C@@H]2O)ccc2c1C[C@@H]1[C@H]2CC=C2C[C@@H](O)CC[C@@]21C (some centres not stated),1%,-5%
CC1Cc2cc(-c3csc(NC(=O)Cc4ccccc4)n3)ccc2N1S(C)(=O)=O (configuration not stated),6%,u
Cc1cc(C)c(OCC(=O)N/N=C/c2ccc3c(c2)OCO3)c(C)c1,0%,20µM*
CCc1ccc(NC(=O)CSc2nc3c(sc4ccccc43)c(=O)n2CCCOC(C)C)cc1,1%,16%
CC(C)c1nn2c(=O)cc(COC(=O)CNC(=O)c3ccccc3)nc2s1,-3%,-5%
CCCSc1nc2c(cnn2-c2ccc(Cl)cc2)c(=O)[nH]1,0%,10µM*
Cc1ccc(OCC(=O)Nc2ccc(S(=O)(=O)N(Cc3ccccc3)c3ccccc3)cc2)cc1,2%,7.9µM*
Cc1ccc(S(=O)(=O)c2nnn(CC(=O)Nc3ccccc3C)c2N)cc1C,-2%,-7%
COc1ccc(-c2nn(-c3ccccc3)cc2/C=N/NS(=O)(=O)c2ccccc2)cc1,-1%,u
COC(=O)c1c(NC(=O)c2cc3ccccc3c(=O)o2)sc2c1CCCC2,-1%,0%
CCOC(=O)c1cc(S(=O)(=O)NCc2ccccc2)[nH]n1,0%,-6%
COc1ccc(CC(=O)Nc2nnc(-c3cccc([N+](=O)[O-])c3)s2)cc1,0%,u
SMILES,Cruzain Triton,Cruzain inh noDet
O=[N+]([O-])c1ccc(CSc2nc3ccccc3[nH]2)cc1,-14%,-3%
Cc1ccc2oc(-c3cccc(NC(=O)c4sc5c([N+](=O)[O-])cccc5c4Cl)c3)nc2c1,0%,0%
CC1Cc2cc(S(=O)(=O)CCC(=O)Nc3ccc(F)cc3)ccc2N1C(=O)C1CC1 (configuration not stated),-1%,4%
COC(=O)c1c(NC(=O)C2SC(=NC3CCCCC3)C(C(N)=O)=C2N)sc2c1CCCC2 (configuration not stated),-3%,7.9µM*
COC(=O)c1ccc(NC(=O)CNC(=O)C2CCCCC2)cc1,5%,1%
O=C(/C=C/c1ccco1)N/C(=C\c1ccccc1)C(=O)NCCc1nc2ccccc2[nH]1,-18%,-18%
CCCCCn1c(N)c(-c2nc3ccccc3o2)c2c([N+](=O)[O-])nn(C)c(=O)c21,-7%,u
Cc1ccc2nc(-c3ccc(NC(=O)COC(=O)c4ccc([N+](=O)[O-])o4)cc3)sc2c1,-6%,16µM*
Cc1ccc(CNC(=O)Cn2c(=O)n(Cc3ccccc3)c(=O)c3sc4ccccc4c32)cc1,-1%,5%
Nc1ccc2nc(-c3ccc(Cl)cc3)[nH]c2c1,u,20µM*
CC(C)(C)c1ccc(OCC(=O)NC(Cc2c[nH]c3ccccc23)C(=O)O)cc1 (configuration not stated),-17%,29%
Cc1ccc(NC(=O)N(Cc2cccs2)Cc2cc3cc4c(cc3[nH]c2=O)OCO4)cc1,0%,u
Cc1ccc(-n2c(=S)[nH]c3nc4c(cc3c2=O)COC(C)(C)C4)cc1,-3%,u
COc1cc([N+](=O)[O-])ccc1NC(=O)CC1SC(=Nc2ccc(F)cc2)N(CCC2=CCCCC2)C1=O (configuration not stated),-4%,10µM*
Cc1nc(/N=C(\N)NC(=O)N2c3ccccc3Sc3ccccc32)nc2ccccc12,-4%,7.9µM*
COc1ccc(OC)c(C(=O)c2c(N)c(-c3nc(-c4ccc(C)c(C)c4)cs3)c3ccccn23)c1,-2%,-6%
Cc1cccc(NC(=O)CSc2nc3ccc(NC(=O)c4ccccc4)cc3s2)c1,-2%,-27%
CCOC(=O)c1ccc(NC(=O)N2CCOc3ccccc32)cc1,-3%,10µM*
Cc1ccccc1NC1=C/C(=N\S(=O)(=O)c2cccs2)c2ccccc2C1=O,-5%,u
CCOc1ccccc1Nc1nc2ccccc2c2nncn12,-1%,-1%
COc1cc(C(=O)Nc2ccccc2OCc2cc(=O)n3c(C)csc3n2)cc(OC)c1OC,0%,3%
CCCN1CCN(c2ncnc3sc(C(=O)Nc4ccc(N(CC)CC)cc4C)c(C)c23)CC1,-2%,-22%
COCCn1c(=O)c(-c2ccc(F)cc2)nc2cnc(N3CCOCC3)nc21,-2%,-2%
CCc1cccc(NC(=O)c2cc3c(=O)[nH]c4ccccc4c3n2C)c1,-2%,7%
CCN1CCCC1Cn1cnc2c([nH]c3ccc(C)cc32)c1=O (configuration not stated),-8%,-18%
SMILES,Cruzain Triton,Cruzain inh noDet
COc1ccc(Br)cc1/C=N/NC(=O)c1ccc(COc2ccc3c(c2)CCC3)o1,-10%,-26%
CCOc1ccc(-n2c(C)nc3cc(C(=O)NCc4ccc(C)cc4)ccc32)cc1,-1%,30%
COc1ccc(N2C(=O)CSC23C(=O)N(Cc2ccccc2F)c2ccccc23)cc1Cl (configuration not stated),-8%,u
Cn1cccc1/C=N/NC(=O)c1cc(-c2cccs2)nc2ccccc12,-9%,-20%
O=C(COC(=O)Cc1ccc(S(=O)(=O)N2CCCCC2)s1)Nc1ccc2c(c1)OCO2,-10%,10µM*
O=C(O)C1=CC(c2ccc(Br)cc2)n2ncnc2N1 (configuration not stated),-1%,1%
CCOc1ccc(C(=O)c2cnc3ccc(Cl)cc3c2S(=O)(=O)c2ccc(C)cc2)cc1,0%,11%
CCCN1CCN(c2ncnc3sc(C(=O)Nc4cccc(Cl)c4C)c(C)c23)CC1,2.2µM*,16µM*
O=C(Nc1nnc(-c2ccccc2SCc2ccccc2)s1)Nc1ccccc1F,-1%,3.2µM*
O=C(Nc1ccc2c(c1)OCO2)[C@@H]1[C@@H]2C(=O)N(C3CCCCC3)C(=O)[C@@H]2C2c3ccccc3C=CN21 (some centres not stated),-6%,20µM*
COC(=O)c1cccnc1-n1c(=O)c2cccnc2n(CC(=O)Nc2cccc(C)c2)c1=O,2%,11%
FC(F)(F)c1ccc(C2[C@H]3CN(Cc4ccc(-c5ccccc5)cc4)[C@H](c4ccccc4)C34CC2(c2cccnc2)C4)cc1 (some centres not stated),7%,-6%
O=C(NC1c2ccccc2-c2ccccc21)c1ccco1,-1%,0%
O=C(CSc1ncc2c(n1)-c1ccccc1N(Cc1ccc(F)cc1)S2(=O)=O)c1ccc(Cl)cc1,1%,25µM*
CCOc1nc2cccc(C(=O)OC(C)OC(=O)OC3CCCCC3)c2n1Cc1ccc(-c2ccccc2-c2nn[nH]n2)cc1 (configuration not stated),14µM*,u
